Source: PubChem
PrPC surface inh: reduces human prion protein on the cell surface | cell surface PrPC, TR-FRET read-out | inhibition, % at 13.8 µM | actives 0.43% (n = 370,000) | AID 720596; in the data active = inhibition above about 24%
MazEF act: MazEF (E. coli) toxin RNase activation; P0AE70; actives 0.32% (n = 350,000); FAM/BHQ RNA-DNA oligo cleavage fluorescence, 5 h; activation, % at 20 µM; in the data active = activation above about 50%
BH1578 lux ind: quorum light induction in luxS cqsA deficient V. cholerae. V. cholerae BH1578 lux reporter, luminescence, 6 h. activation, % at 18.7 µM. actives 0.16% (n = 350,000). AID 588436; in the data active = activation mostly above about 9.7%, no sharp cut-off
CCHF vOTU inh: blocks the CCHF virus ovarian tumor domain protease. AID 651958. inhibition, % at 11.5 µM. actives 0.55% (n = 370,000). CCHFV vOTU protease, Pep-AMC fluorescence; in the data active = inhibition above about 30%
DUSP3 inh: DUSP3 (human) phosphatase inhibition; inhibition, % at 13.3 µM; P51452; actives 0.52% (n = 290,000); recombinant VHR phosphatase, pNPP absorbance; in the data active = inhibition above about 50%
Y pestis TopoI: Y. pestis Topo-I inhibition via cleavage products. Y. pestis Topo-I cleavage product accumulation, plate reader. actives 0.064% (n = 360,000). activity, % at 10 µM; in the data active = activity above about 50%, passing the limit was not always enough
PrPC TRFRET cf: cell surface PrPC inhibition, TR-FRET confirmation. shares compounds with PrPC surface inh. actives 65% (n = 1,500). inhibition, % at 13.8 µM. AID 743200. cell surface PrPC level; in the data active = inhibition above about 25%
LD9 cytotox: LD9 cell cytotoxicity, PrPc inhibitor counter-screen; shares compounds with PrPC surface inh; LD9 cells cytotoxicity, luminescence viability; inhibition, % at 13.8 µM; actives 29% (n = 1,500); AID 743201; in the data active = inhibition above about 9.5%
A number is an active result; . = inactive; ? = inconclusive; / = no result shown. This is a sample that favours compounds with a hit; in the whole collection about 1.8% have one here.

SMILES	PrPC surface inh	MazEF act	BH1578 lux ind	CCHF vOTU inh	DUSP3 inh	Y pestis TopoI	PrPC TRFRET cf	LD9 cytotox
COC(=O)c1ccc(C(c2c(N)n(CC(C)C)c(=O)[nH]c2=O)N2CCN(c3ccccc3)CC2)cc1 (centres undefined)	30	.	.	.	.	.	.	10
COc1cccc(NC(=O)CCC2CCN(C(=O)C3CC=CCC3)CC2)c1 (centres undefined)	29	.	.	.	.	.	.	.
COc1ccccc1/C=N/NC(=O)c1c(-c2ccccc2)noc1C	.	.	.	.	.	.	/	/
CC(NC(=O)c1cc(COc2ccc3ncccc3c2)on1)c1ccc(F)cc1 (centres undefined)	32.8	.	.	.	.	.	34.3	11.4
O=C(Nc1ccn(Cc2ccccc2F)n1)c1ccc(COc2ccc(Br)cc2)cc1	32.2	.	.	.	.	.	.	.
CCN(CC)S(=O)(=O)c1cc(C(=O)Nc2ccncc2)ccc1Cl	26.1	.	.	.	.	.	.	16.6
O=C(Nc1ccc(Oc2ccccc2)cc1)C1CCN(c2nnc(-n3cccc3)s2)CC1	.	/	/	.	/	/	/	/
CC(=O)OCC(=O)N1N=C(c2ccc3ccccc3c2)CC1c1ccccc1 (centres undefined)	.	.	.	.	.	.	/	/
COc1cccc(N2CCN(c3nc(-c4ccccc4C)cc(=O)[nH]3)CC2)c1	31	.	.	.	.	.	33	14
CO[C@H]([C@H](C)/C=C/N(C)C=O)[C@@H](C)C(=O)CC[C@H](C)[C@H](O)[C@H](C)[C@H]1OC(=O)/C=C/C(C)=C/C[C@H](O)C[C@@H]2C=CC[C@@H](C[C@H](OC)[C@@H](CO)[C@@H](OC)C[C@@H](OC)[C@@H]1C)O2	38	/	/	/	/	/	34	24
CC(=O)CSc1nc(-c2cccs2)c(C#N)c(=O)[nH]1	91	.	.	.	.	.	99	.
C[C@H]1CN=C(N(C)C)N1CCCC1CCCCC1	.	.	.	.	/	.	/	/
Cc1[nH]c(=O)c(C#N)c(C)c1CSc1ncccn1	29	.	.	.	/	.	25	.
Cc1cc(SCc2ccc(Br)cc2)nc(=O)[nH]1	.	.	.	.	.	.	/	/
Cc1n[nH]c(=S)c2nn(-c3ccccc3F)c(C)c12	46	.	.	.	.	.	68	.
COC(=O)[C@@]12CCCCC3=C1N(CCC3)C(=O)[C@H]2CC(=O)N1CCC(c2ccccc2)CC1	.	/	/	.	/	/	/	/
Cc1cc2ccccc2n1CCNC(=O)c1ccccc1	.	.	.	.	.	.	/	/
CCCOc1ccc(/C(O)=C2\C(=O)C(=O)N(c3ccccn3)C2c2ccccc2F)cc1C (centres undefined)	44	.	.	.	.	.	89	.
CC(=O)c1cccc(NS(=O)(=O)c2ccc(-c3cnc(C4CC4)o3)cc2)c1	30.2	.	.	.	.	.	.	19.0
C=CCN(CC#Cc1ccccc1)Cc1ccc(OC)cc1OC	.	/	/	.	/	/	/	/
COc1ccc(-c2cnnn2-c2ccc(NC(=O)c3ccc(S(=O)(=O)N4CCCCC4)cc3)cc2)cc1OC	32	.	.	.	.	.	.	.
O=C(NC(NC(=S)Nc1ccccc1Cl)C(Cl)(Cl)Cl)c1cccc(Cl)c1 (centres undefined)	24.6	.	.	.	.	.	39.6	10.8
CCC(C)NC(=O)CCC(=O)OC1O[C@H]2OC3(C)CC[C@H]4[C@H](C)CCC(C1C)C24OO3 (some centres undefined)	28.1	.	.	.	.	.	30.8	21.4
Cc1cc(C)n2c(-c3ccccc3Cl)nnc2n1	25	.	.	.	.	.	.	.
CC[C@@H](C)[C@H](NC(=O)OC(C)(C)C)c1nnc(S(=O)(=O)Cc2cc(C)ccc2C)o1	.	.	.	.	.	.	/	/
SMILES	PrPC surface inh	MazEF act	BH1578 lux ind	CCHF vOTU inh	DUSP3 inh	Y pestis TopoI	PrPC TRFRET cf	LD9 cytotox
C=C1C(=O)O[C@@H]2C[C@@H](C)[C@@H]3C=CC(=O)[C@@]3(C)[C@@H](OC(C)=O)[C@H]12	94.8	.	/	.	.	/	103.8	34.3
CO[C@H]([C@H](C)/C=C/N(C)C=O)[C@@H](C)C(O)CC[C@H](C)[C@H](O)[C@H](C)[C@H]1OC(=O)/C=C/C(C)=C/C[C@H](O)C[C@@H]2C=CC[C@@H](C[C@H](OC)[C@@]3(CO3)[C@@H](OC)C[C@@H](OC)[C@@H]1C)O2 (some centres undefined)	26	/	/	/	/	/	.	25
COc1cccc2cc(C(=O)NCc3ccccc3Cl)c(=O)oc12	.	.	.	.	.	.	/	/
O=C1NC(Cc2ccccc2)c2nc3cc(F)ccc3c(=O)n2-c2cc3ccccc3cc21 (centres undefined)	.	.	.	.	/	?	/	/
Cc1cc(C)cc(NC(=O)C2CCCN2S(=O)(=O)c2ccc3c(c2)C(C)(C)C(=O)N3C)c1 (centres undefined)	37	.	.	.	.	.	.	.
CCOC(=O)c1ccc(CC(=O)c2ccc(O)c(O)c2O)o1	.	.	.	.	.	.	/	/
Cn1c(N2CCC(C(N)=O)CC2)nc2c1c(=O)n(Cc1ccc(Br)cc1)c(=O)n2C	26	.	.	.	/	.	29	.
CC(=O)N1CCC(C(=O)NC2CCCc3c2cnn3-c2cc(F)cc(F)c2)CC1 (centres undefined)	84.8	.	.	.	.	.	.	.
Cc1cccc(Nc2nc(N)c([N+](=O)[O-])c(NCc3ccco3)n2)c1	.	.	.	.	.	.	/	/
Brc1ccc2nc(-c3ccco3)c(Cc3ccccc3)n2c1	37	/	/	.	/	/	66	.
CCCS(=O)(=O)NC(=O)C1(C)CCN(C(=O)c2ccc(F)c(C)c2)C1 (centres undefined)	.	/	.	.	/	.	/	/
COc1cc(NC(=O)c2cccc3c(-c4cccnc4)coc23)cc(OC)c1OC	30	/	.	.	/	.	25	43
CC(=O)OC(C)(C)/C=C/C(=O)[C@](C)(O)C1[C@H](O)C[C@@]2(C)C3CC=C4C(C=C(O[C@@H]5O[C@H](CO)[C@@H](O)[C@H](O)[C@H]5O)C(=O)C4(C)C)[C@]3(C)C(=O)C[C@]12C (some centres undefined)	.	.	.	.	/	.	/	/
Cn1c(=O)c2c(nc(CN3CCc4ccccc4C3)n2Cc2ccccc2F)n(C)c1=O	27	.	/	.	.	.	.	.
Cc1cc(C)c(S(=O)(=O)NCc2ccncc2)c(C)c1	40.4	.	.	.	.	.	34.6	.
CCn1cc(/C=C/c2cc[n+](C)cc2)c2ccccc21	.	.	.	.	.	.	/	/
COc1ccc(S(=O)(=O)N2CCOCC2)cc1C(=O)Nc1ccc(N2CCCCCC2)cc1	31	.	.	.	/	.	30	.
Cc1cc2ccccc2n1CCNC(=O)COc1ccccc1	42	.	.	.	.	.	37	.
C=CCOC(=O)C1=C[C@@H](c2coc3ccccc3c2=O)C[C@@H](OCCCCO)O1	.	.	.	.	/	.	/	/
Cc1cc2nc(N)sc2cc1C	36	.	.	.	.	.	.	.
C#CCCN([C@@H](CC(C)C)C(=O)OC)S(=O)(=O)c1ccc(F)cc1Br	.	/	/	.	/	/	/	/
COc1ccc(-c2nnc(SCC(=O)Nc3ccc4cn[nH]c4c3)n2Cc2ccco2)cc1	.	/	/	.	/	/	/	/
O=C(NC1CCCCC1)C(C1CC1)N1CCc2ccccc2C1 (centres undefined)	.	/	/	.	/	/	/	/
